Experimental data: PubChem BioAssay AID504727 (Broad Institute, 2011)
Calls of active or inactive are those of the source.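 The calls were made as follows: active = fitted half-maximal concentration AC50 at or below ten times the highest valid tested dose, with signal falling as DNA is displaced (actives reach about 34 µM in these data); inconclusive = flat fit at moderate signal loss, or poor fit quality; inactive = the rest, including signal rising instead of falling.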

Assay: acridine orange-DNA binding displacement – biochemical, fluorescence polarization, cherry-picked samples, set 2, artefact control for KSHV LANA DNA-binding inhibitor project, dose response (AID 504727)

Structure (SMILES) | AC50
COc1cc(OC)cc(-c2c(-c3ccsc3)c3cc(Br)ccc3n2C)c1 | inactive
Nc1nnc(CC(=O)N/N=C/c2cc([N+](=O)[O-])cc(Br)c2O)s1 | inactive
NS(=O)(=O)c1cc(C(=O)NC2CCSc3ccccc32)ccc1Cl (stereo unspecified) | inactive
Cn1c(=O)c2c(nc(N/N=C/c3ccc(OC(=O)c4ccco4)cc3)n2Cc2ccc(F)cc2)n(C)c1=O | inactive
O=C(N/N=C\c1ccc([N+](=O)[O-])o1)c1cncc(Br)c1 | inactive
Cn1c(N)c(C(=O)COC(=O)c2ccc(Cl)c(S(=O)(=O)N3CCCC3)c2)c(=O)n(C)c1=O | inactive
CC(C(=O)Nc1ccc(C(=O)O)c(O)c1)N1C(=O)/C(=C\c2ccco2)SC1=S (stereo unspecified) | inactive
COc1ccc(CCNC(=O)CNC(=O)Cn2ccc3ccccc3c2=O)cc1OC | inactive
O=C(NCC1CCCO1)c1cccc(S(=O)(=O)N(Cc2ccccc2)c2ccccc2)c1 (stereo unspecified) | inactive
O=C(O)c1cccc(-n2cccc2/C=C2/NC(=O)N(c3ccc(Cl)cc3)C2=O)c1 | inactive
Cc1ccc(-c2nnn(CC(=O)NC3CCN(Cc4ccccc4)CC3)n2)cc1 | inactive
O=C1c2cccc3c(N4CCCCC4)ccc(c23)C(=O)N1c1cccc(O)c1 | inactive
NS(=O)(=O)c1ccc(N=Nc2c[nH]c(=O)c(O)c2)cc1 | 15.8 µM (active)
Cc1cc(NC(=O)CSc2nnc(COc3cccc(C)c3C)n2C)no1 | inactive
COc1ccccc1N1CCN(S(=O)(=O)c2c(C)[nH]c(C)c2C(=O)N2CCCC2)CC1 | inactive
Cc1ccccc1C1=C/C(=C(\SS/C(C(=O)c2ccc(OCC(=O)O)c(Cl)c2Cl)=C2\C=C(c3ccccc3C)SS2)C(=O)c2ccc(OCC(=O)O)c(Cl)c2Cl)SS1 | inactive
O=C(O)c1ccc2c(c1)C(=O)/C(=C\c1ccco1)C2=O | inactive
O=C1c2ccccc2C(=O)N1Cc1ccc2c(c1)OCO2 | inactive
COc1cc(-c2ccc(Nc3ccccc3C(=O)O)c(OC)c2)ccc1Nc1ccccc1C(=O)O | inactive
Cc1nc2ccccc2n2c(O)c(CC(=O)O)cc12 | 10.2 µM (active)
O=C(O)/C=C/c1ccccc1Oc1ccccc1 | inactive
